Measured values taken from ChEMBL document CHEMBL3988442, “University of Dundee, Small-Polar-MMV Screening Library” (2021).
About 13,000 (27%) of roughly 48,000 compounds showed an effect of 50% or more. The list shows a part of the results.

test system: Wolbachia pipientis; experiment: Anti-Wolbachia Cell-Based Screen; format: functional; design: scale not given: in the data most compounds retested in dose-response had high values; settings: 5 µM

Compound | Percent Effect [%]
CCc1nc(CSCc2csc(CS(C)(=O)=O)n2)cs1 | 115
CC(C)(C)n1ncc2c(=O)[nH]c(N3CCN(CCO)CC3)nc21 | 1.466
Cc1csc(C2(NCC(O)COc3ccc(F)cc3)CCC2)n1 (configuration not stated) | -11.72
CN(Cc1cnn(C)c1)C(=O)NC1CCC(O)CC1 (configuration not stated) | 16.63
COc1ncccc1CN1C[C@H]2C[C@@H](C(=O)NCC3CC3)N(C)[C@H]2C1.O=C(O)C(F)(F)F.O=C(O)C(F)(F)F.O=C(O)C(F)(F)F | 107.4
CNS(=O)(=O)c1cccc(CNc2cc(C(F)(F)F)ccn2)c1 | -5.444
O=C(NCc1cn2c(n1)CN(Cc1nccs1)CC2)C1CCC1.O=C(O)C(F)(F)F | -3.871
CCCn1nnc(NCc2cc(Br)cc(Br)c2OC)n1 | 116
CCc1nc(CN2CCCN(C(=O)c3cn[nH]c3CC)CC2)cs1 | 9.391
Cc1nn(C)c2nc(N3CCC(C(O)Cc4ccccc4)CC3)sc12 (configuration not stated) | -11.76
CN(C)CC1(O)CCN(C(=O)Cc2ccc3c(c2)CCC3)C1 (configuration not stated) | 113.1
OC[C@H]1CCCN1c1nccc(-c2cncnc2C2CCCCC2)n1 | 101.1
CCC1c2ccsc2CCN1C(=O)NCc1cc[nH]n1 (configuration not stated) | 5.553
Cc1ncsc1CCN1CCC(N(C)Cc2ncc(C(C)C)o2)C1 (configuration not stated) | -3.966
c1cc(-c2noc(-c3cc(C4CC4)[nH]n3)n2)cc(N2CCCCC2)n1 | -19.77
Cc1cc2c(=O)n3c(nc2s1)CCN(C(=O)c1scnc1C)CC3 | -10.56
CN(C)c1ncnc2c1CCN(CC1CCOCC1)CC2.O=C(O)C(F)(F)F | -9.241
CCc1cnc(N2CC[C@H]3[C@@H]2CCC(=O)N3c2cccnc2)nc1.O=C(O)C(F)(F)F.O=C(O)C(F)(F)F | 93.01
OCCN(Cc1cccnc1)c1ccc(Cl)cn1 | -7.592
CCN1CCO[C@@H]2CN(C(=O)NCc3ccccc3)CC[C@@H]2C1 | 91.66
Cc1ccc(C(=O)NC2CCCCNC2=O)c(=O)[nH]1 (configuration not stated) | -8.505
CC(=O)c1cc(CN2C[C@H]3CC[C@@H]2CN(S(C)(=O)=O)C3)cs1 | 11.24
O=C(CNc1ccc(F)cc1OCC(F)(F)F)NCC(F)(F)F | -7.353
Cc1ncc(CN(C)C2CCCN(Cc3noc(C4CC4)n3)C2)s1 (configuration not stated) | 1.76
CCOCCCC(=O)NS(=O)(=O)c1ccc(C)s1 | -11.1
COCC1CN(C(=O)Nc2ccc(Cl)cc2Cl)CCO1 (configuration not stated) | -1.722
CCO[C@@H]1CCN(C(=O)N(C)C)[C@@H]1Cc1cnn(C)c1 | 6.075
